Measurements: PubChem BioAssay (NCI)
This is part of a sample that, as a whole, favours compounds with a hit. Of some 83,000 tested, about 20% had one in any assay.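 96-well plates, one dose, 48 hours. Percent growth reported; active if below 10.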 A number with no mark means an inactive call. Activity calls are given as the source filed them.

Test system: HL-60(TB) leukemia
Assay: NCI-60 one-dose screen, 48 h (100 = growth as untreated, 0 = no growth, -100 = all killed)
Details: 10 µM unless noted

| SMILES | growth |
| --- | --- |
| C=CCC(CCCC)(C(=O)OCC)C(=O)OCC | 80.6% |
| Cc1nc2ccccc2n1C(=O)C[C@@H]1NC(=S)NC1=O | 101% |
| Brc1ccsc1Br | 102% |
| COc1ccc(/C=C2\CCCC3C2=Nc2ccccc2NC3c2ccc(OC)cc2)cc1 (stereo not given) | 78.2% |
| CCCCCCCCCc1cc[n+](CC(=O)c2ccc([N+](=O)[O-])cc2)cc1 | -40.4% (active) |
| CCOC(=O)C1(N)CCCCC1 | 110% |
| Cc1ccc2[nH]cc(-c3nc(-c4cn(C)c5ncccc45)cs3)c2c1 | 63.7% |
| C[C@@H](Oc1cc(-c2cnn(C3CCNCC3)c2)cnc1N)c1c(Cl)ccc(F)c1Cl | -59.4% (active) |
| CC[C@H](Nc1ncnc2nc[nH]c12)c1nc2cccc(CC(=O)c3ccc(C(=O)NO)cc3)c2c(=O)n1-c1ccccc1 | 75.5% |
| C[C@@H](C(=O)O)c1ccc2c3cc(Cl)ccc3n(Cc3cc(=O)oc4ccc(Cl)cc34)c2c1 | 89.9% |
| O=C1NC(=O)c2c(CCCSc3nc4ccccc4c(=O)n3CCc3ccccc3)cccc21 | 111% |
| COc1cc([N+](=O)[O-])c2ncccc2c1O | 72.1% |
| NNc1ccccc1C(=O)O | 49.1% |
| COc1ccc(C2=Nc3c(N)nc(N)nc3NC(c3cccc(Nc4ccnc5cc(C(F)(F)F)ccc45)c3)C2)cc1 (stereo not given) | 81.6% |
| C#CC(C(C)C)N(CCO)CCCC (stereo not given) | 108% |
| Nc1nc(NC2CC2)cc(-c2cccc(Cl)c2Cl)n1 | 32.6% |
| CCc1ccccc1-n1c(N)c(C#N)c(-c2ccc(Cl)cc2)c(C#N)c1=O | 117% |
| CC(C)(C)n1cc(-c2ccnc(NCCCNS(=O)(=O)c3ccc(F)cc3)c2)c(-c2cccc(O)c2)n1 | 39.9% |
| COc1cc(C2CC(=O)Nc3c2c(C)nn3-c2nc3ccccc3[nH]2)c(OC)c(OC)c1OC (stereo not given) | 21.5% |
| Cc1sc(NC(=O)c2ccc(C(C)(C)C)cc2)c(C(=O)O)c1C | 45.2% |
| CC1(C(=O)O)CCC(N)(C(=O)O)C1(C)C (stereo not given) | 101% |
| COc1ccc(-c2[nH][nH]c(=O)c2-c2nc3ccccc3s2)cc1 | 99.5% |

| SMILES | growth |
| --- | --- |
| CCC(C)(C)C(=O)O[C@H]1C[C@@H](C)C=C2C=C[C@H](C)[C@H](CC[C@@H]3CC=CC(=O)O3)[C@H]21 | 5.76% (active) |
| COc1ccccc1C(=O)/C=C/c1ccccc1 | 77% |
| COc1ccc(S(=O)(=O)c2ccc(C(N)=O)cc2)cc1NC(=O)c1[nH]c(C)c2c1CCCCC2=O | 4.2% (active) |
| CC(=O)/C(=C/c1ccc(Br)cc1)C(=O)c1ccccc1 | 57% |
| CN1c2ccccc2[C@]2(Cc3ccccc3)Cc3ccccc3N[C@H]12 | 94.7% |
| CC(=O)NC1=C(C#N)C(c2ccccc2Cl)c2c(ccc3ccccc23)O1 (stereo not given) | 29.7% |
| O=C(COc1ccc(/C=C2\CSc3ccccc3C2=O)cc1)Nc1nccs1 | -22.4% (active) |
| N#Cc1c(NC(=O)c2cccs2)[n+]([O-])c2ccc(F)cc2[n+]1[O-] | 91.6% |
| COP(=O)(OC)c1nnn(-c2cccc([N+](=O)[O-])c2)c1C | 99.8% |
| Nc1ccccc1NC(=O)CCCCCCC(=O)Nc1ccc2c(c1)/C(=C/c1ccc[nH]1)C(=O)N2 | -10.2% (active) |
| CN1CCN(Cc2cc(NC(=O)c3cccc(C#Cc4cccc5[nH]nc(N)c45)c3)cc(C(F)(F)F)c2)CC1 | 0.0221% (active) |
| N#CC(C#N)C(C#N)C#N | 98.6% |
| COc1ccc(-c2nn(-c3ccc(NC(=O)Nc4cc(C(F)(F)F)cc(C(F)(F)F)c4)cc3)cc2-c2ccncc2)cc1Cl | 4.01% (active) |
| COc1cc2nc(-c3ccc(Cl)cc3)cc(OCCCN3CCC(O)CC3)c2cc1OC | 32.9% |
| COc1cc2c(c(OC)c1OC)-c1ccc(N=NC(N)=S)c(=O)cc1[C@@H](NC(C)=O)CC2 | -17.7% (active) |
| COc1ccc(CNC(=O)C(O)C(Cc2ccccc2)NC(=O)c2[nH]c3ccccc3c(=O)c2C)cc1OC (stereo not given) | 97.3% |
| COc1ccc(-c2cnoc2-c2cc(OC)c3c(c2)OCCO3)cc1 | -27.4% (active) |
| CNC(=O)c1cc(Oc2ccc3nc(Nc4cc(Cl)cc(Cl)c4)ccc3c2)ccn1 | 47.6% |
| Clc1ccc(Sc2nc(NC3CC3)nc(Sc3ccc(Cl)cc3)n2)cc1 | 60.9% |
| Cc1ccccc1-n1nnc(C(=O)Nc2nc3ccc(F)cc3s2)c1C | 1.12% (active) |
| O=C(C=C=Nc1ccccc1)C(=O)N=C=Cc1ccccc1 | -26% (active) |
| NC(=O)c1c(NC(=O)c2cccc(C(F)(F)F)c2)sc2c1CCC(=O)C2 | -11.6% (active) |

| SMILES | growth |
| --- | --- |
| COc1ccc(-c2onc(N)c2-c2cc(OC)c3c(c2)OCO3)cc1 | -31.4% (active) |
| COc1cc(NCC(O)CN(CC(C)C)CC(C)C)c2ncccc2c1 (stereo not given) | 62.7% |
| CN(C)c1ccc(N=C2C=CC(=O)c3ccccc32)cc1 | 82.2% |
| CC(C)C(C#N)(C(C)C)C(C)C | 109% |
| O=C1/C(=C/c2cccc([N+](=O)[O-])c2)COc2ccc(O)cc21 | 15.3% |
| CCN(CCCCCCCCCCN1CC(=O)N(CCCCCCCCCCN(CC)Cc2ccccc2OC)CC1=O)Cc1ccccc1OC | -67.9% (active) |
| COC(=O)Cn1c2c(c3c(OC)cccc31)C(=O)c1ccccc1-2 | 75.6% |
| O=C(Nc1ccc(Oc2ccc(Nc3nc4ccccc4s3)cc2)cc1)Nc1ccc(Cl)c(C(F)(F)F)c1 | -19.3% (active) |
| COc1cc(/C=C/C(=O)C(C(=O)/C=C/c2ccc(OC(=O)CCNc3nnc(C)s3)c(OC)c2)C(=O)CCNc2nnc(C)s2)ccc1OC(=O)CCNc1nnc(C)s1 | -40.1% (active) |
| N=C(N)c1ccc(-c2ccc(-c3ccc(Cl)cc3Cl)s2)cc1 | -45.1% (active) |
| O=C(Cn1nnc2ccccc21)N/N=C/c1ccccc1F | 107% |
| COc1ccc(Oc2nc(Nc3ccc(N4CCOCC4)nc3)ncc2NC(=O)c2cc(OC)cc(OC)c2)cc1 | 75% |
| Cc1cccc(NC(=O)c2sc3nc4c(cc3c2N)C(=O)CCC4)c1 | 6.14% (active) |
| COc1cc(-c2nc(SCCC(C)C)nc(Nc3ccc(F)cc3)c2C#N)cc(OC)c1OC | 84.9% |
| CC[C@]12C=CCN3CC[C@@]4(c5cc(NC(=O)CCC(=O)O[C@H]6CC[C@H]7[C@@H]8CC[C@H]9CC(=O)CC[C@]9(C)[C@H]8CC[C@]67C)c(OC)cc5N(C)[C@H]4[C@@](O)(C(=O)OC)[C@@H]1OC(C)=O)[C@@H]32 | 38.6% |
| COc1cc(/C=N/NC(=O)CCN2c3ccccc3Sc3ccccc32)cc(OC)c1OC | 77.9% |
| COc1ccc(OC)c(Nc2nc3nonc3nc2Nc2cc(OC)ccc2OC)c1 | 103% |
| O=C(NC1CCS(=O)(=O)C1)c1ccc(C(=O)c2ccccc2)cc1 (stereo not given) | 191% |
| FC(F)(F)c1cc(Nc2ccc3cc(OCCCN4CCOCC4)ccc3n2)ccc1Cl | 29% |
| COc1ccc(C2=NN(c3ccc(S(N)(=O)=O)cc3)C(c3ccc(Cl)cc3)C2)c(O)c1 (stereo not given) | 29.9% |
| O=C(CCc1nnc(-c2c(Cl)cccc2Cl)o1)c1nc2ccccc2[nH]1 | -33.8% (active) |
| Cc1ccccc1CC(N)C(=O)O (stereo not given) | 103% |

| SMILES | growth |
| --- | --- |
| C=C1N(C)c2ccc(Cl)cc2C1(C)C | 6.42% (active) |
| O=[N+]([O-])c1ccccc1NC1c2ccccc2Oc2ccccc21 | -14.4% (active) |
| CC1(C)CC[C@]2(C(=O)Nc3ccccn3)CC[C@]3(C)C(=CC[C@@H]4[C@@]5(C)C/C(=C/c6ccncc6)C(=O)C(C)(C)[C@@H]5CC[C@]43C)[C@@H]2C1 | -0.971% (active) |
| CCOC(=O)C1=C(C)N2C(=NC3=C(CCCC/C3=C\c3ccccc3)C2c2ccccc2)S1 (stereo not given) | 101% |
| Cc1c2cnccc2c(C)c2c1c1cc(O)ccc1n2C(C)C | 0.765% (active) |
| N#Cc1ccc(-c2csc(Nc3ccc4nc5n(c(=O)c4c3)CCC5)n2)cc1 | 103% |
| N#Cc1c(N)nc(Nc2nc3ccccc3[nH]2)nc1-c1ccc(Cl)cc1 | 106% |
| O=c1c2cc(F)ccc2sc2c(NCCO)nc3ccccc3c12 | 91.9% |
| CC1CCC2(OC1)OC1CC3C4CC=C5CC(O)CCC5(C)C4CCC3(C)C1C2C (stereo not given) | 91.9% |
| Cc1ccc(NC(=O)c2cc(NCc3cc(O)ccc3O)ccc2O)cc1 | 16.1% |
| FC(F)(F)c1[nH]ncc1-c1nc2ccc3[nH]ncc3c2c2c1CCCC2 | -32.3% (active) |
| COc1cccc(-c2nc3sccn3c2/C=C/C(=O)c2ccc(C(F)(F)F)cc2)c1 | 46.2% |
| COc1ccc2c(c1)C(=O)c1c-2c(OCCCN(C)C)nc2cc(Br)ccc12 | 98.4% |
| Nc1nc(-c2ccc(Cl)cc2)cc(-c2cc3ccccc3oc2=O)n1 | 125% |
| O=C(Nc1cc(-c2cccnc2)nc(NCCCN2CCOCC2)n1)c1cc(Br)cc(C(F)(F)F)c1 | 48.5% |
| COc1ccc(C(=O)/C=C/c2cccnc2Nc2cc(OC)c(OC)c(OC)c2)cc1 | -23.2% (active) |
| CCCCCCCC/C=C\CCCCCCCCOc1cccc(CC(=O)NCC[N+]2(C)CCCCC2)c1 | 28% |
| COc1cccc(Cn2cc3c(c2)-c2oncc2CC3)c1 | 1.64% (active) |
| C=C(CN1CC=CCC1)[C@@H]1CC[C@]2(CO)CC[C@]3(C)[C@H](CC[C@@H]4[C@@]5(C)CC[C@H](O)C(C)(C)[C@@H]5CC[C@]43C)[C@@H]12 | 99.9% |
